Assay outcomes: PubChem BioAssay, Sanford-Burnham Center for Chemical Genomics
Compounds with a hit are over-represented: about 31% of the library has one in this group of screens.
CYP2C9 act – human CYP2C9 activators, primary screen, biochemical, luminescence; recombinant CYP2C9, luciferin-H conversion; stronger effect = higher value; factor 1 = untreated enzyme, 0 = blocked; Cytochrome P450 2C9 (Homo sapiens), P11712; AID 1024, 2008; activation factor at 5 µM; actives 1.4% (n = 96,000);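 active means activation factor of 2 or more for CYP2C9 at a 5 µM dose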;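 further: 0 = sulfaphenazole-blocked wells and 1 = vehicle-only wells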
CYP2C9 inh – blockers of cytochrome P450 2C9 activity – biochemical, luminescence, ADME assay, primary screen; P11712; CYP2C9 Supersomes, luciferin-H conversion; inhibition, % at 5 µM; actives 20% (n = 96,000); AID 777, 2007;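 active means blocking of liver enzyme CYP2C9 beyond about 50% at 5 µM, limit read from the data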
PLAP activator – PLAP enzyme activators, biochemical, luminescence, HTS. actives 1.2% (n = 96,000). AID 696, 2007. purified PLAP enzyme, luminescent substrate read-out; stronger effect = higher value. activation fold at 20 µM; in the data active means activation fold above about 2
CYP2C19 inh – blockers of cytochrome P450 2C19 activity – biochemical, luminescence, ADME assay, primary screen. P33261. CYP2C19 Supersomes, luciferin-H EGE luminescence, 30 min. actives 21% (n = 96,000). inhibition, % at 5 µM;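 active means CYP2C19 inhibition above a set limit at 5 µM in the primary screen, cut at about 50% in these data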;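 further: plate controls were negative control wells for no effect and 2.5 mM tranylcypromine positive control for full effect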
Target sequence (P33261 whole entry, looked up): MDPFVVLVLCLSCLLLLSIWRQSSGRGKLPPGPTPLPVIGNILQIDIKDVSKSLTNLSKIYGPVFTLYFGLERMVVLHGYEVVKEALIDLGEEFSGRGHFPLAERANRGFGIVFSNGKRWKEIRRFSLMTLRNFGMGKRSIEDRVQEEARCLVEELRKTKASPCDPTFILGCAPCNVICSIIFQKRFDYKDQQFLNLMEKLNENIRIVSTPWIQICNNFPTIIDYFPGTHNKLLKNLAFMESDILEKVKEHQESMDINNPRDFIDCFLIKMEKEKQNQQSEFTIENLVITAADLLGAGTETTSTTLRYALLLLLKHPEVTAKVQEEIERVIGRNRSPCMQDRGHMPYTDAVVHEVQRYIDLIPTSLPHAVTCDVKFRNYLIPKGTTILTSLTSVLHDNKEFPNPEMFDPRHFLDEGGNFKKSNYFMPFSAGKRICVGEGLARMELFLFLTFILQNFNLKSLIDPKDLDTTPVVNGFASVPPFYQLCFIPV
CYP2C19 act – human CYP2C19 activators, primary screen, biochemical, luminescence | Cytochrome P450 2C19 (Homo sapiens), P33261 | recombinant CYP2C19, luciferin-H EGE luminescence; stronger effect = higher value; 0 = fully inhibited enzyme, 1 = untreated enzyme | activation factor at 5 µM | 96,000 tested, under 10 active;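 active means activation factor of at least 2 at 5 µM in the primary screen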;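 further: 0 = wells with 2.5 mM tranylcypromine and 1 = vehicle-only wells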
The depositor's hits bear a star.

`CCOc1cc2[nH]c(=S)n(CCCCC(=O)NCc3ccco3)c(=O)c2cc1OCC` gave CYP2C9 act 0.3, CYP2C9 inh 72.2*, PLAP activator 1.2, CYP2C19 inh -1.3 and CYP2C19 act 1.
Screening CCN(C(=O)CCc1nc(-c2ccccc2F)no1)c1cc(OC)ccc1OC returned CYP2C9 act 0.1, CYP2C9 inh 93.8*, PLAP activator 1.6, CYP2C19 inh 94.1* and CYP2C19 act 0.1.
Screening Cc1noc(C)c1COC(=O)Cc1ccc(Cl)c(Cl)c1 returned CYP2C9 act 0.9, CYP2C9 inh 12.4, PLAP activator 0.9, CYP2C19 inh 32.1 and CYP2C19 act 0.7.
CC(=O)NC1CC2CCCC(C1)N2S(=O)(=O)c1cccc(F)c1 (stereo not drawn) was read as CYP2C9 act 1.3, CYP2C9 inh -27.9, PLAP activator 0.9, CYP2C19 inh 47.2 and CYP2C19 act 0.5.
O=C(CN1CCc2ccccc2C1)Nc1ccccc1N1CCCCCC1 was read as CYP2C9 act 0.3, CYP2C9 inh 72.6*, PLAP activator 1.3, CYP2C19 inh 90.0* and CYP2C19 act 0.1.
For COC(=O)C1=C(C)NC(C)=C(C(=O)OC)C1c1cc2cc(C)ccc2[nH]c1=O the results were CYP2C9 act 0.7, CYP2C9 inh 25.9, PLAP activator 1.4, CYP2C19 inh 10.4 and CYP2C19 act 0.9.
`O=C(CSc1nnc2ccccn12)Nc1ccccc1C(=O)NC1CC1` gave CYP2C9 act 1, CYP2C9 inh 2.9, PLAP activator 1, CYP2C19 inh -5.4 and CYP2C19 act 1.1.
Screening CCOc1cc(-c2c(C#N)c(=O)[nH]c3c2c(C)nn3-c2ccc(F)cc2)ccc1O returned CYP2C9 act 0.1, CYP2C9 inh 90.6*, PLAP activator 1.4, CYP2C19 inh 12.2 and CYP2C19 act 0.9.
For Cc1ccc(S(=O)(=O)Nc2nc3ccccc3s2)cc1 the results were CYP2C9 act 0.6, CYP2C9 inh 43.7, PLAP activator 0.8, CYP2C19 inh 7.1 and CYP2C19 act 0.9.
`CCOC(=O)c1sc(NC(=O)CN(CC)CC)c(C(=O)OCC)c1C` gave CYP2C9 act 0.2, CYP2C9 inh 76.5*, PLAP activator 1.2, CYP2C19 inh 19.8 and CYP2C19 act 0.8.
N#CC(c1ccc(Cl)nn1)c1ccc(Cl)cc1Cl (stereo not drawn) was read as CYP2C9 act 0.6, CYP2C9 inh 38.6, PLAP activator 1, CYP2C19 inh 96.1* and CYP2C19 act 0.
Screening COC(=O)CSc1nnc(-c2cccc(NC(=O)c3ccc(C)cc3)c2)n1C returned CYP2C9 act 0.2, CYP2C9 inh 75.8*, PLAP activator 1.7, CYP2C19 inh 39.4 and CYP2C19 act 0.6.
`CCOC(Cn1c(-c2ccc(OC)cc2)nc2ccccc21)OCC` gave CYP2C9 act 0.1, CYP2C9 inh 85.8*, PLAP activator 1.7, CYP2C19 inh 49.8 and CYP2C19 act 0.5.
CCN(CC(=O)NCc1cccs1)c1ccc(S(=O)(=O)N2CCOCC2)cn1 was read as CYP2C9 act 0.4, CYP2C9 inh 57.3*, PLAP activator 1, CYP2C19 inh -4.7 and CYP2C19 act 1.
`Cc1ccc(NCc2nnc(SCC(N)=O)n2CCc2ccccc2)cc1` gave CYP2C9 act 1.1, CYP2C9 inh -14.3, PLAP activator 1.2, CYP2C19 inh 1.5 and CYP2C19 act 1.
`CCc1nnc(NC(=O)c2cc(S(=O)(=O)N(CC)CC)ccc2Cl)s1` gave CYP2C9 act 0.6, CYP2C9 inh 36.7, PLAP activator 1.2, CYP2C19 inh -4.3 and CYP2C19 act 1.
Screening CCOC(=O)C1=C(CSc2nc3c(cc2C#N)CN(C)CC3)OC(N)=C(C#N)C1c1ccccc1 (stereo not drawn) returned CYP2C9 act 0.6, CYP2C9 inh 40.8, PLAP activator 1.4, CYP2C19 inh 42.6 and CYP2C19 act 0.6.
Cc1cccc(N/C(=N\S(=O)(=O)c2ccccc2)C(F)(F)F)c1 was read as CYP2C9 act 0.4, CYP2C9 inh 56.2*, PLAP activator 1, CYP2C19 inh -10.9 and CYP2C19 act 1.1.
O=C(NC1c2ccccc2-c2ccccc21)N1CCOCC1 was read as CYP2C9 act 1.1, CYP2C9 inh -7.8, PLAP activator 0.9, CYP2C19 inh 10.2 and CYP2C19 act 0.9.
O=C(O)c1ccc2c(c1)C(=O)N(Cc1ccccc1)C2=O was read as CYP2C9 act 0.9, CYP2C9 inh 7.8, PLAP activator 1.1, CYP2C19 inh 2.5 and CYP2C19 act 1.
COC(=O)C1C2C=CC3(CN(CC4CCCO4)C(=O)C13)O2 (stereo not drawn) was read as CYP2C9 act 1.1, CYP2C9 inh -11.3, PLAP activator 1.4, CYP2C19 inh -1.0 and CYP2C19 act 1.
`O=C1OC(c2ccccc2)C2(CCCC2)C(=O)C12CCCC2` (stereo not drawn) gave CYP2C9 act 1, CYP2C9 inh 3.2, PLAP activator 1.1, CYP2C19 inh 23.0 and CYP2C19 act 0.8.
Screening CCNc1nc(N)nc(Oc2ccc(OCCOc3ccc(Cl)cc3Cl)nn2)n1 returned CYP2C9 act 0.2, CYP2C9 inh 80.4*, PLAP activator 1.1, CYP2C19 inh 94.0* and CYP2C19 act 0.1.
Cc1c(NC(=O)c2ccc(F)c(S(=O)(=O)N3CCOCC3)c2)c(=O)n(-c2ccccc2)n1C was read as CYP2C9 act 1.1, CYP2C9 inh -9.5, PLAP activator 0.8, CYP2C19 inh -19.6 and CYP2C19 act 1.2.
`Nc1cc(Cl)c(N)cc1Cl` gave CYP2C9 act 1.1, CYP2C9 inh -13.6, PLAP activator 0.8, CYP2C19 inh -2.2 and CYP2C19 act 1.
Cc1cc(C)nc(SCC(=O)c2cc3ccccc3oc2=O)n1 was read as CYP2C9 act 0.7, CYP2C9 inh 26.6, PLAP activator 1.3, CYP2C19 inh 58.0* and CYP2C19 act 0.4.
`COc1cccc(-c2cc(C(=O)NCCCn3ccnc3)no2)c1` gave CYP2C9 act 0.3, CYP2C9 inh 70.6*, PLAP activator 0.9, CYP2C19 inh 80.2* and CYP2C19 act 0.2.
For O=C(CCS(=O)(=O)c1cccs1)Nc1ccc(C(=O)NCc2ccccc2)cc1 the results were CYP2C9 act 0.4, CYP2C9 inh 60.2*, PLAP activator 0.8, CYP2C19 inh 77.7* and CYP2C19 act 0.2.
COc1ccccc1C1CC(c2c(-c3ccccc3)c3cc(Cl)ccc3[nH]c2=O)=NN1S(C)(=O)=O (stereo not drawn) was read as CYP2C9 act 0.4, CYP2C9 inh 59.5*, PLAP activator 1.4, CYP2C19 inh 28.3 and CYP2C19 act 0.7.
Screening CN1/C(=C/C=N/n2cnnc2)C(C)(C)c2ccccc21 returned CYP2C9 act 0.6, CYP2C9 inh 36.0, PLAP activator 0.8, CYP2C19 inh 92.0* and CYP2C19 act 0.1.
